From PubChem BioAssay (NCI)
This is part of a sample that, as a whole, favours compounds with a hit. Of some 83,000 tested, about 20% had one in any assay.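 In brief: 96-well plates, 48 h treatment, single concentration, percent growth endpoint.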 Active and inactive are the calls of the source. The calls were made as follows: active = growth percent below 10; inactive = the rest.

What was measured:
Test in all cases: NCI-60 one-dose screen, 48 h (100 = growth as untreated, 0 = no growth, -100 = all killed)
Conditions in all cases: 10 µM unless noted
RPMI-8226 leukemia = system: RPMI-8226 leukemia
OVCAR-8 ovarian = system: OVCAR-8 ovarian
OVCAR-5 ovarian = system: OVCAR-5 ovarian
OVCAR-4 ovarian = system: OVCAR-4 ovarian
SK-OV-3 ovarian = system: SK-OV-3 ovarian
IGROV1 ovarian = system: IGROV1 ovarian
OVCAR-3 ovarian = system: OVCAR-3 ovarian
HS 578T breast = system: HS 578T breast
NCI/ADR-RES ovarian = system: NCI/ADR-RES ovarian

Measured: growth

CCOc1ccc(/C=N/NC(=O)c2cccc3ccccc23)cc1OCC
inactive: RPMI-8226 leukemia 83.8% | OVCAR-8 ovarian 105% | OVCAR-5 ovarian 104% | OVCAR-4 ovarian 91.9% | SK-OV-3 ovarian 99.2% | IGROV1 ovarian 108% | OVCAR-3 ovarian 96.4% | HS 578T breast 98.6% | NCI/ADR-RES ovarian 97.9%

CCOc1ccc(Br)cc1/C=C(\C#N)c1ccc([N+](=O)[O-])cc1
active: HS 578T breast 7.59%
inactive: RPMI-8226 leukemia 84.7% | OVCAR-8 ovarian 70% | OVCAR-5 ovarian 94.6% | OVCAR-4 ovarian 45.2% | SK-OV-3 ovarian 44.4% | IGROV1 ovarian 71.4% | OVCAR-3 ovarian 65.8% | NCI/ADR-RES ovarian 85.2%

COc1cc2oc(-c3ccc(NC(=O)c4ccccc4)cc3)cc(=O)c2c(OC)c1OC
inactive: RPMI-8226 leukemia 73.7% | OVCAR-8 ovarian 77.9% | OVCAR-5 ovarian 86.6% | OVCAR-4 ovarian 64.6% | SK-OV-3 ovarian 101% | IGROV1 ovarian 84.2% | OVCAR-3 ovarian 92.9% | HS 578T breast 80.7% | NCI/ADR-RES ovarian 89.4%

CNc1nc2ncn(C)c2c(=O)[nH]1
inactive: RPMI-8226 leukemia 97.4% | OVCAR-8 ovarian 104% | OVCAR-5 ovarian 86.7% | OVCAR-4 ovarian 93.8% | SK-OV-3 ovarian 104% | IGROV1 ovarian 94.2% | OVCAR-3 ovarian 113% | HS 578T breast 105% | NCI/ADR-RES ovarian 92.6%

CC1(c2ccc(Br)cc2)NC(=O)NC1=O (stereo unspecified)
inactive: RPMI-8226 leukemia 113% | OVCAR-8 ovarian 97.9% | OVCAR-5 ovarian 104% | OVCAR-4 ovarian 104% | SK-OV-3 ovarian 103% | IGROV1 ovarian 102% | OVCAR-3 ovarian 104% | HS 578T breast 101% | NCI/ADR-RES ovarian 103%

COc1cc(CCNc2cnc3cc(N)cc(N)c3n2)cc(OC)c1
inactive: RPMI-8226 leukemia 86% | OVCAR-8 ovarian 98.6% | OVCAR-5 ovarian 92.3% | OVCAR-4 ovarian 93.8% | SK-OV-3 ovarian 168% | IGROV1 ovarian 103% | OVCAR-3 ovarian 92.6% | HS 578T breast 132% | NCI/ADR-RES ovarian 105%

COc1ccc(-c2nc(Nc3nc4ccccc4[nH]3)nc(N)c2C#N)cc1
inactive: RPMI-8226 leukemia 94% | OVCAR-8 ovarian 103% | OVCAR-5 ovarian 104% | OVCAR-4 ovarian 102% | SK-OV-3 ovarian 102% | IGROV1 ovarian 59.1% | OVCAR-3 ovarian 111% | HS 578T breast 129% | NCI/ADR-RES ovarian 103%

CCn1cc(C(=O)O)c(=O)c2cc(F)c(N3CCN(S(=O)(=O)c4ccc(Cl)cc4)CC3)cc21
active: IGROV1 ovarian 9.37%
inactive: RPMI-8226 leukemia 13.4% | OVCAR-8 ovarian 12.6% | OVCAR-5 ovarian 51.9% | OVCAR-4 ovarian 37.7% | SK-OV-3 ovarian 40.8% | OVCAR-3 ovarian 28.2% | HS 578T breast 18.9% | NCI/ADR-RES ovarian 68.7%

COc1cc(C(=O)Nc2ccc(N(C)C)cc2)cc(OC)c1OC
inactive: RPMI-8226 leukemia 97.7% | OVCAR-8 ovarian 92.2% | OVCAR-5 ovarian 94.7% | OVCAR-4 ovarian 93.1% | SK-OV-3 ovarian 85.7% | IGROV1 ovarian 93.7% | OVCAR-3 ovarian 101% | HS 578T breast 95.5% | NCI/ADR-RES ovarian 87.3%

O=C(/C=C/c1cccc(O)c1)c1cccc(-n2cc(-c3ccc(Cl)cc3)[nH]c2=O)c1
inactive: OVCAR-4 ovarian 10.4% | SK-OV-3 ovarian 37.7%
active: RPMI-8226 leukemia -53.2% | OVCAR-8 ovarian -2.92% | OVCAR-5 ovarian -47.3% | IGROV1 ovarian -42.9% | OVCAR-3 ovarian -79.7% | HS 578T breast -48.4% | NCI/ADR-RES ovarian 3.39%

CCCCN(CCCC)c1ccc(C(=O)O)cc1
inactive: RPMI-8226 leukemia 102% | OVCAR-8 ovarian 105% | OVCAR-5 ovarian 108% | OVCAR-4 ovarian 101% | SK-OV-3 ovarian 98.5% | IGROV1 ovarian 99.3% | OVCAR-3 ovarian 106% | HS 578T breast 109% | NCI/ADR-RES ovarian 106%

Cc1ccc(C(=O)Nc2ccc(CN3CCN(C)CC3)c(C(F)(F)F)c2)cc1C#Cc1cncc2ncccc12
active: RPMI-8226 leukemia -53.5% | OVCAR-8 ovarian -76.8% | OVCAR-5 ovarian -93.9% | OVCAR-4 ovarian -87.5% | SK-OV-3 ovarian -12.6% | IGROV1 ovarian -82.7% | HS 578T breast -32.4% | NCI/ADR-RES ovarian 4.19%
inactive: OVCAR-3 ovarian 24.8%

COc1cc(NC(=O)CSc2nc3ccc(Cl)cc3c(=O)n2-c2ccc(F)cc2)cc(OC)c1OC
inactive: RPMI-8226 leukemia 39.2% | OVCAR-8 ovarian 88.8% | OVCAR-5 ovarian 88.7% | OVCAR-4 ovarian 77.2% | SK-OV-3 ovarian 87.6% | IGROV1 ovarian 86.6% | OVCAR-3 ovarian 80.6% | HS 578T breast 75% | NCI/ADR-RES ovarian 81%

COc1cc(N2C(=O)C=CC2=O)ccc1N1C(=O)C=CC1=O
inactive: RPMI-8226 leukemia 103% | OVCAR-8 ovarian 110% | OVCAR-5 ovarian 103% | OVCAR-4 ovarian 102% | SK-OV-3 ovarian 110% | IGROV1 ovarian 115% | OVCAR-3 ovarian 104% | HS 578T breast 102% | NCI/ADR-RES ovarian 106%

Cc1ccc(S(=O)(=O)Nc2cccc(Cn3c(=O)[nH]c4ccc(Oc5ncccn5)cc4c3=O)c2)cc1
inactive: RPMI-8226 leukemia 61.2% | OVCAR-8 ovarian 90.8% | OVCAR-5 ovarian 86.7% | OVCAR-4 ovarian 90.5% | SK-OV-3 ovarian 81.2% | IGROV1 ovarian 57.8% | OVCAR-3 ovarian 38.9% | HS 578T breast 89.3% | NCI/ADR-RES ovarian 93.3%

C/C=C(/C)C(=O)OC1C=C(CO)C(=O)C(OC(=O)/C(C)=C\C)C1C(C)C (stereo unspecified)
active: RPMI-8226 leukemia -39.4% | OVCAR-8 ovarian -22.7% | OVCAR-5 ovarian -76.6% | OVCAR-4 ovarian -48.8% | IGROV1 ovarian -77% | OVCAR-3 ovarian -89.1% | NCI/ADR-RES ovarian -6.28%
inactive: SK-OV-3 ovarian 16.4% | HS 578T breast 28.8%

CN(CCC#N)c1ccc(/C=C(\C#N)c2cccc(C(F)(F)F)c2)cc1
inactive: RPMI-8226 leukemia 57.4% | OVCAR-8 ovarian 76.1% | OVCAR-5 ovarian 76.9% | OVCAR-4 ovarian 68.3% | SK-OV-3 ovarian 98.1% | IGROV1 ovarian 65.7% | OVCAR-3 ovarian 69.4% | HS 578T breast 89.2% | NCI/ADR-RES ovarian 40.3%

N#Cc1c(N)nc(Nc2nc3ccccc3[nH]2)nc1-c1ccc(Cl)cc1
inactive: RPMI-8226 leukemia 94.4% | OVCAR-8 ovarian 102% | OVCAR-5 ovarian 107% | OVCAR-4 ovarian 116% | SK-OV-3 ovarian 88.4% | IGROV1 ovarian 98.7% | OVCAR-3 ovarian 127% | HS 578T breast 145% | NCI/ADR-RES ovarian 107%

Cc1ncc(C(=O)Nc2ccc(CN3CCN(C)CC3)c(C(F)(F)F)c2)cc1C#Cc1c(N)ncc2ccc(F)cc12
active: RPMI-8226 leukemia -43.6% | OVCAR-8 ovarian -74.8% | OVCAR-5 ovarian -45.3% | OVCAR-4 ovarian -58.6% | IGROV1 ovarian -76% | OVCAR-3 ovarian -23.4% | HS 578T breast -1.46% | NCI/ADR-RES ovarian -29.7%
inactive: SK-OV-3 ovarian 41.4%
